The source made the active and inactive calls. Unless noted, no rule for the calls is given here.
Experiments:
[1] = A549 cell viability effects, profiling panel, calcein-AM fluorescence, 48 h, basal (AID 1162); conditions: higher = more signal; also: test concentration not given here
[2] = adipocyte viability effects, profiling panel, cell-based, 3T3-L1 adipocytes, calcein-AM fluorescence, 48 h, basal (AID 1163); conditions: 3T3-L1 adipocytes viability, higher = more signal; also: test concentration not given here
[3] = HepG2 cell viability effects, profiling panel, calcein-AM fluorescence, 48 h, basal (AID 1164); conditions: higher = more signal; also: test concentration not given here
[4] = MM1S cell viability effects, profiling panel, calcein-AM fluorescence, 48 h, basal (AID 1165); conditions: higher = more signal;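 also: viability of MM1S multiple myeloma cells under basal unstimulated conditions; test concentration not given here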
[5] = basal RPMI8226 viability, no added stimulus, profiling panel, cell-based, calcein-AM fluorescence, 48 h, PK04 Diversity Set (AID 1166); conditions: RPMI8226 myeloma viability, higher = more signal;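 also: cells grown under basal conditions without added stimulus; test concentration not given here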
[6] = basal HepG2 mitochondrial membrane potential changes, profiling panel, cell-based, JC-1 fluorescence, 24 h, 100 nL compound (AID 1167); conditions: higher = more signal; also: test concentration not given here
[7] = basal 3T3-L1 adipocyte mitochondrial potential changes, profiling panel, cell-based, JC-1 fluorescence, 3T3-L1 adipocytes, 24 h, 100 nL compound (AID 1168); conditions: JC-1 mitochondrial fluorescence, higher = more signal, called active from +8 up or from −8 down; also: test concentration not given here
[8] = basal RPMI8226 mitochondrial membrane potential changes, profiling panel, cell-based, JC-1 fluorescence, 24 h, 100 nL compound (AID 1169); conditions: RPMI8226 myeloma, JC-1 mitochondrial potential fluorescence, higher = more signal; also: test concentration not given here
[9] = basal MM1S mitochondrial membrane potential changes, profiling panel, cell-based, JC-1 fluorescence, 24 h, 100 nL compound (AID 1170); conditions: higher = more signal; also: test concentration not given here
[10] = A549 lung cancer cell viability effects, profiling panel, resazurin fluorescence, 24 h, PK04 Diversity Set (AID 1171); conditions: higher = more signal, called active from +8 up or from −8 down; also: test concentration not given here
[11] = HepG2 liver cancer cell viability effects, profiling panel, resazurin fluorescence, 24 h, PK04 Diversity Set (AID 1172); conditions: higher = more signal; also: test concentration not given here
[12] = basal S. cerevisiae growth modulation, no modifier, primary screen, OD600, strain BY4716, 24 h, basal condition (AID 1173); conditions: OD600, 24 h, higher = more signal, called active from +8 up or from −8 down
[13] = MM1S myeloma cell viability, profiling panel, resazurin fluorescence, basal, 24 h, PK04 Diversity Set (AID 1174); conditions: higher = more signal, called active from +8 up or from −8 down;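 also: MM1S multiple myeloma cell line; test concentration not given here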
[14] = biological target: Dihydroorotate dehydrogenase (quinone), mitochondrial (Plasmodium falciparum (isolate 3D7)) (UniProt Q08210); assay: PfDHODH enzyme inhibitors, primary screen, biochemical, C-terminal His tag, absorbance 600 nm (AID 1175); conditions: DCIP absorbance 600 nm, higher = more signal, called active from +8 up or from −8 down;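 also: recombinant parasite enzyme with a five histidine tag at its C terminus; test concentration not given here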
[15] = P. aeruginosa biofilm formation inhibitors, primary screen, strain PAO1, LB-PBS medium, absorbance 600 nm (AID 1176); also: test concentration not given here; conditions: P. aeruginosa PAO1 growth/biofilm, A600, 12 h; higher = more signal
[16] = S. cerevisiae RM11-1a growth modifiers, primary screen, strain RM11-1a, OD600, basal, 24 h (AID 1177); conditions: OD600, 24 h, higher = more signal, called active from +8 up or from −8 down;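 also: cultures grown under basal conditions with no added stressor; test concentration not given here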
[17] = E. coli acrAB mutant growth effects, primary screen, E. coli filamentation inducers, strain DRC39, OD650, 24 h (AID 1178); conditions: higher = more signal, called active from +8 up or from −8 down;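 also: growth measured as culture turbidity by optical density at 650 nm; test concentration not given here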
[18] = E. coli acrAB mutant growth effects, primary screen, E. coli filamentation inducers, strain DRC39, OD650, 48 h (AID 1179);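 also: screen aims at cell division blockers that make cells filament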; conditions: E. coli DRC39 delta-acrAB growth, higher = more signal, called active from +8 up or from −8 down
[19] = RPMI8226 myeloma cell viability, profiling panel, resazurin fluorescence, basal, 24 h, PK04 Diversity Set (AID 1180); conditions: higher = more signal;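 also: RPMI8826 multiple myeloma cell line at 5000 cells per well; test concentration not given here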
[20] = biological target: E3 ubiquitin-protein ligase XIAP (Homo sapiens) (UniProt P98170); assay: XIAP binders, primary screen, biophysical, small-molecule microarray, fluorescence 635 nm (AID 1181); conditions: small-molecule microarray binding, higher = more signal;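 also: score merges 667 nm emission and signal to noise over triplicate slides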
E3 ubiquitin-protein ligase XIAP (Homo sapiens), sequence (P98170 whole entry, looked up): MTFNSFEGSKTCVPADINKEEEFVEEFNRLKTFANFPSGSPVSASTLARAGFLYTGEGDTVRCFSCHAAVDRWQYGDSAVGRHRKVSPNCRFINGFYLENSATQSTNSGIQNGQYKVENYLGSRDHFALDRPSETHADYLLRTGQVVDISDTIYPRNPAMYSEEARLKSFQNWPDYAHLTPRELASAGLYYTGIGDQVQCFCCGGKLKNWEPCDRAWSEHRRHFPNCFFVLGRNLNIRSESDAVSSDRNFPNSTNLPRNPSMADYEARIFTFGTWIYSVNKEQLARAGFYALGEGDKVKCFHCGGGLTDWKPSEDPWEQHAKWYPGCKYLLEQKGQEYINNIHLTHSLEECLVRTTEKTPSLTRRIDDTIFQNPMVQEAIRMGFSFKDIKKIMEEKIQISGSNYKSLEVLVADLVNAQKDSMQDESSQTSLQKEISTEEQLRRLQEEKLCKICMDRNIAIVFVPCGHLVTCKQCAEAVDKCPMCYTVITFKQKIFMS

Dihydroorotate dehydrogenase (quinone), mitochondrial (Plasmodium falciparum (isolate 3D7)), sequence (Q08210 whole entry, looked up): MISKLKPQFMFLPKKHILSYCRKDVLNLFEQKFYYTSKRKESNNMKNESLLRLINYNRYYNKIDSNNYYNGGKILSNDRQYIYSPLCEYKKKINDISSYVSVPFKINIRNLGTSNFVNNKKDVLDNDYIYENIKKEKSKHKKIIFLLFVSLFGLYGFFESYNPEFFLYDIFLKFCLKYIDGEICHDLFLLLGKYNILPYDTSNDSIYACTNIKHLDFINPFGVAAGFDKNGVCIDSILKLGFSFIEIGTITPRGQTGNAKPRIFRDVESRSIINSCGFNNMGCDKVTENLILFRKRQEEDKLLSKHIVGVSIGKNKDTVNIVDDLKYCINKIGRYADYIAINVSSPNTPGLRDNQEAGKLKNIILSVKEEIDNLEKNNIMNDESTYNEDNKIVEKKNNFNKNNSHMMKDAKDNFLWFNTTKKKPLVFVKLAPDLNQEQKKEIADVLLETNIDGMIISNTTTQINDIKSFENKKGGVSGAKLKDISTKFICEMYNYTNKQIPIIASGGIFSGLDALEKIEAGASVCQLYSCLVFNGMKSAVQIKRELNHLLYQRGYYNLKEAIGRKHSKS

Structure (SMILES) | z-score [1] | z-score [2] | z-score [3] | z-score [4] | z-score [5] | z-score [6] | z-score [7] | z-score [8] | z-score [9] | z-score [10] | z-score [11] | z-score [12] | z-score [13] | composite z-score [14] | z-score [15] | z-score [16] | z-score [17] | z-score [18] | z-score [19] | composite z-score [20]
CC(C)c1ccc(NN2C(C(O)C(c3ccccc3)c3ccccc3)C=CC3C(=O)N(c4ccccc4)C(=O)C32)cc1 (stereo not given) | -0.447 | -0.306 | -0.0211 | -0.535 | -0.967 | -0.988 | -0.8 (inactive) | -0.107 | 0.798 | -2.05 (inactive) | -1.49 | -0.141 (inactive) | -1.35 (inactive) | 0.704 (inactive) | 0.642 (inactive) | 1.17 (inactive) | -1.39 (inactive) | -1.47 (inactive) | -0.912 | -0.0525
C=CCNC(=O)[C@H]1[C@@H]2C(=O)O[C@@H](c3ccccc3)[C@@H](c3ccccc3)N2[C@@H](c2ccc(O)cc2)[C@]12C(=O)N(C(=O)OCCOC)c1ccc(C#CCNC(N)=O)cc12 | -0.755 | 0.0896 | 0.264 | -0.303 | -0.479 | -1.33 | 0.817 (inactive) | -0.294 | 0.179 | -0.157 (inactive) | -0.173 | 0.516 (inactive) | 0.244 (inactive) | 0.132 (inactive) | 0.911 (inactive) | 1.14 (inactive) | 0.204 (inactive) | -0.135 (inactive) | -0.17 | -0.219
CCN(CC)c1ccc(N2CC=CC34O[C@@H]5/C=C\CCC(C)OC(=O)C5[C@H]3C(=O)N(C(CO)C(C)C)[C@@H]4C2=O)cc1 (stereo not given in full) | -0.0553 | -1.18 | 0.936 | 1.26 | -0.208 | 0.96 | -0.118 (inactive) | 0.0122 | 1.01 | 0.406 (inactive) | -0.364 | 0.0948 (inactive) | 0.509 (inactive) | -2.68 (inactive) | -0.525 (inactive) | -0.185 (inactive) | 0.496 (inactive) | 0.767 (inactive) | 0.259 | 0.0049
COc1cc2c(cc1OC)CN(C(=O)[C@H]1[C@@H]3C(=O)O[C@@H](c4ccccc4)[C@@H](c4ccccc4)N3[C@@H](c3ccc(O)cc3)[C@]13C(=O)Nc1ccc(C#CCNC(N)=O)cc13)CC2 | -0.697 | 0.448 | 0.148 | 0.703 | 0.168 | -1.31 | 0.635 (inactive) | 0.22 | -0.222 | -0.0437 (inactive) | 0.543 | 0.16 (inactive) | 0.187 (inactive) | -2.16 (inactive) | 0.305 (inactive) | 0.0092 (inactive) | 0.537 (inactive) | 0.0455 (inactive) | 0.592 | -0.202
CC(C)(C)OC(=O)CC[C@@]1(C(N)=O)N=C(c2ccc(OCCCO)cc2)O[C@@H]1c1ccccc1 | 0.298 | -0.0721 | 0.105 | 0.0092 | 0.658 | -0.318 | -0.191 (inactive) | 0.919 | -0.0322 | 0.293 (inactive) | -0.175 | -0.63 (inactive) | -0.121 (inactive) | 0.0187 (inactive) | 0.469 (inactive) | -0.412 (inactive) | -0.352 (inactive) | -1.12 (inactive) | -0.359 | -0.18
C=C[C@H](COC(C)=O)N(C(=O)OC(C)(C)C)S(=O)(=O)c1ccc(Br)cc1 | 1.67 | 0.49 | 1.36 | -0.138 | 0.0593 | -0.87 | -0.614 (inactive) | -0.931 | -0.406 | 0.708 (inactive) | 0.738 | -0.705 (inactive) | -0.76 (inactive) | -0.0237 (inactive) | -0.621 (inactive) | 0.625 (inactive) | 0.623 (inactive) | 0.386 (inactive) | -0.17 | 0.137
O=C1C2C=CC(C(O)C(c3ccccc3)c3ccccc3)N(n3cnnc3)C2C(=O)N1Cc1ccccc1 (stereo not given) | -1.03 | 0.0304 | -1.13 | -1.09 | -0.23 | -1.26 | -1.26 (inactive) | -0.42 | 0.153 | -0.387 (inactive) | 0.264 | -1.94 (inactive) | -1.15 (inactive) | -0.436 (inactive) | 0.285 (inactive) | -0.255 (inactive) | -0.514 (inactive) | -0.305 (inactive) | -1.11 | 0.223
COCC(=C=CC[C@H](O)c1ccccc1OCCO)C[C@H](O)c1cc(Cl)cc(Cl)c1O | -2.79 | -4.68 | -2.64 | -2.93 | -3.02 | -0.775 | 1.66 (inactive) | -0.57 | -1.88 | -3.06 (inactive) | -1.18 | -19 (active) | -0.627 (inactive) | -9.33 (active) | -0.0828 (inactive) | -22.2 (active) | 0.275 (inactive) | 0.0273 (inactive) | -0.207 | -0.0559

From PubChem BioAssay
